# According to PubChem BioAssay (Tox21):
# Values joined by “and” are separate entries in the source; they are usually repeats but may differ in a detail not shown here. Equal entries are not always repeated. Values without a mark were called inactive. Records with an inconclusive call do not appear. Where a call stands in place of a potency, no number is given. Active and inactive are the calls of the source. Unless noted, calls come from the whole dose curve; as a rule, active = well fitted curve in the direction sought with a large enough effect in the repeat runs; inconclusive = weak or mixed curves; inactive = no such curve, though single readings can be large; an effect the other way counts as inactive or inconclusive.
# Assays:
# [1] = qHTS assay to identify small molecule agonists of the estrogen receptor alpha (ER-alpha) signaling pathway in the presence of an antagonist - cell viability counter screen (AID 1259386);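 note: cells exposed to compounds for 22 h at 37 °C before the viability read; nearly all actives have a fitted effect of over 30% in size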; note: potency is the fitted concentration of half-maximal effect
# Summary of the method: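 Using estrogen-depleted VM7Luc4E2 cells, the 15-concentration compound series was applied together with 10.0nM ICI-182,780 and incubated 22hr at 37C/5% CO2. Cell viability was then scored by CellTiter-Fluor.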
# [2] = molecular target: Progesterone receptor (Homo sapiens) (UniProt P06401); experiment: qHTS assay to identify small molecule agonists of the progesterone receptor (PR) signaling pathway (AID 1346784; calls by dose curve; note: nearly all actives have a fitted effect of over 30% in size)
# Summary of the method: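 Cells (PR-UAS-bla HEK 293T, GripTite) were plated in assay medium containing 2% charcoal-stripped FBS and incubated 6 hr. Test compounds in DMSO were added for 16 hr at 37C. FRET substrate was then loaded for 2 hr at room temperature before fluorescence reading.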
# [3] = molecular target: Progesterone receptor (Homo sapiens) (UniProt P06401); experiment: qHTS assay to identify small molecule antagonists of the progesterone receptor (PR) signaling pathway (AID 1346795; active = well fitted inhibition curve with a large enough effect in the signal ratio in the repeat runs, not every such curve was filed as active; the % refers to the signal ratio)
# Summary of the method: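 Antagonist mode: compounds tested against 1 nM (final) promegestone stimulation in HEK293T cells expressing PR-UAS-bla reporter, 16 hr at 37C, 5% CO2; beta-lactamase activity detected via B/G FRET substrate after 2 hr at room temperature.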
# [4] = qHTS assay to identify small molecule agonists of the progesterone receptor (PR) signaling pathway - cell viability counter screen (AID 1346799; calls by dose curve; note: nearly all actives have a fitted effect of over 45% in size)
# Summary of the method: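 Cells (PR-UAS-bla HEK293T) are plated at 3,000/well in 2% charcoal-stripped FBS medium, rested 6 hr, dosed and incubated 16 hr at 37C. CellTiter-Glo is then added and luminescence measured after 30 min at room temperature.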
# [5] = qHTS assay to identify small molecule antagonists of the TGF-beta/Smad signaling pathway - cell viability counter screen (AID 1346824); note: nearly all actives have a fitted effect of over 50% in size
# Summary of the method: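 Cytotoxicity counter-screen run in the same wells as the beta-lactamase Smad reporter read: CellTiter-Glo luminescence after 30 min at room temperature. HEK 293T SBE-bla cells had 5 hr compound exposure at 37 C with TGF-beta1 (0.25 ng/mL stock).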
# [6] = qHTS assay to identify small molecule agonists of the TGF-beta/Smad signaling pathway - cell viability counter screen (AID 1346829); note: top concentration of the series differs between compounds; nearly all actives have a fitted effect of over 45% in size
# Summary of the method: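 SBE-bla HEK 293T cells plated overnight, compound exposure 5 hr at 37 C. Viability read in the same wells by CellTiter-Glo luminescence after 30 min at room temperature, following the beta-lactamase read.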
# [7] = Human pregnane X receptor (PXR) small molecule agonists, qHTS cell viability counter screen (AID 1346977); note: nearly all actives have a fitted effect of over 50% in size
# Summary of the method: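 Cytotoxicity counter screen run in the same wells as the PXR luciferase assay, using PXR-Luc HepG2 cells in charcoal-stripped serum medium. Viability: CellTiter-Fluor fluorescence after 24hr compound treatment.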
# [8] = Caspase-3/7 induction in HepG2 cells by small molecules, qHTS assay (AID 1346978); note: nearly all actives have a fitted effect of over 15% in size
# Summary of the method: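 Caspase-3/7 induction was measured by Caspase-Glo 3/7 luminescence (30 min, room temperature) after a 17 hr compound exposure of wild-type HepG2 cells seeded at 2,000 per well and pre-incubated 5 hr.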
# [9] = Caspase-3/7 induction in CHO-K1 cells by small molecules, qHTS cell viability counter screen (AID 1346979); note: nearly all actives have a fitted effect of over 35% in size; note: potency is the fitted concentration of half-maximal effect
# Summary of the method: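 Cytotoxicity counter screen run in parallel with the caspase-3/7 assay: CHO-K1 cells, 16hr compound treatment at 37C, then CellTiter-Fluor for 1hr before fluorescence reading.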
# [10] = Caspase-3/7 induction in CHO-K1 cells by small molecules, qHTS assay (AID 1346980); note: nearly all actives have a fitted effect of over 15% in size
# Summary of the method: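 Luminescent Caspase-Glo 3/7 read (30min, room temperature) quantified apoptosis induction. Cells were wild-type CHO-K1, treated with compound for 17hr at 37 C and 5% CO2.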
# [11] = Caspase-3/7 induction in HepG2 cells by small molecules, qHTS cell viability counter screen (AID 1346981); note: nearly all actives have a fitted effect of over 30% in size; note: potency is the fitted concentration of half-maximal effect
# Summary of the method: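 After a 5-hr attachment period at 37 C and 5% CO2, wild-type HepG2 cells received compounds in DMSO. Sixteen hours later CellTiter-Fluor was dispensed and the fluorescent signal quantified after a further hour.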
# [12] = molecular target: Nuclear receptor subfamily 1 group I member 2 (Homo sapiens) (UniProt O75469); experiment: Human pregnane X receptor (PXR) small molecule agonists, qHTS assay (AID 1346982); note: nearly all actives have a fitted effect of over 35% in size; note: potency is the fitted concentration of half-maximal effect
# Summary of the method: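 Tox21 qHTS; PXR-Luc HepG2; compounds pinned from DMSO; 24 hr, 37 C; ONE-Glo luciferase detection, 30 min room temperature.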
# [13] = molecular target: Nuclear receptor subfamily 1 group I member 2 (Rattus norvegicus) (UniProt Q9R1A7); experiment: Rat pregnane X receptor (rPXR) activation by small molecules, qHTS assay (AID 1346983); conditions: rPXR luciferase reporter cells, One-Glo luminescence, 24 h; stronger effect = higher value; note: nearly all actives have a fitted effect of over 20% in size
# Summary of the method: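 Luminescent readout (One-Glo luciferase, 30 min room temperature) followed 24 hr compound treatment at 37 C of rPXR cells plated 2,000 per well and preincubated 5hr; qHTS format with compounds delivered in DMSO.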
# [14] = molecular target: Nuclear receptor subfamily 1 group I member 2 (Homo sapiens) (UniProt O75469); experiment: CYP3A4 induction through human pregnane X receptor (PXR) by small molecules, qHTS assay (AID 1346984); note: nearly all actives have a fitted effect of over 40% in size
# Summary of the method: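 Cells (DPX-2; HepG2 with PXR element plus CYP3A4-promoter luciferase) settled 5hr, then were treated 24hr at 37C. A 3hr, 3uM-final Luciferin-IPA step preceded luminescence measurement with One-Glo.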
# [15] = molecular target: Nuclear receptor subfamily 1 group I member 2 (Homo sapiens) (UniProt O75469); experiment: Human pregnane X receptor (PXR) activation by small molecules, qHTS assay (AID 1346985); note: nearly all actives have a fitted effect of over 40% in size
# Summary of the method: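 DPX-2 cells (HepG2 co-transfected with a PXR response element and a CYP3A4-promoter luciferase construct) were seeded at 2,000 per well, rested 5 hr at 37C, then exposed to DMSO-dissolved compounds for 24 hr. Activation was read as luciferase luminescence.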
# [16] = molecular target: Cytochrome P450 2D6 (Homo sapiens) (UniProt P10635); experiment: Cytochrome P450 Family 2 Subfamily D Member 6 (CYP2D6) small molecule antagonists: luciferase reporter qHTS assay (AID 1671196); note: nearly all actives have a fitted effect of over 50% in size; note: potency is the fitted concentration of half-maximal effect
# Summary of the method: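 Room-temperature luminescent CYP2D6 activity assay: compound preincubated 10 min with enzyme–substrate mix, NADPH-initiated reaction 1 h, detection reagent 20 min before reading.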
# [17] = qHTS assay to identify small molecule antagonists of the progesterone receptor (PR) signaling pathway - cell viability counter screen (AID 1346798); note: series mostly up to about 92 µM; nearly all actives have a fitted effect of over 50% in size
# Summary of the method: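 Counter screen for cytotoxicity: viability of PR-UAS-bla HEK293T cells was measured with CellTiter-Glo luminescence following 16 hr compound exposure in the presence of R5020.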
# [18] = molecular target: Thyrotropin-releasing hormone receptor (Homo sapiens) (UniProt P34981); experiment: qHTS assay to identify small molecule antagonists of the thyrotropin-releasing hormone receptor (TRHR) signaling pathway (AID 1346877; active = well fitted inhibition curve with a large enough effect in the repeat runs, not every such curve was filed as active; note: series mostly up to about 51 µM)
# Summary of the method: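 Calcium signal in dye-loaded TRHR/HEK293 cells; compounds added 5 min before TRH (1 nM final); fluorescence monitored 3 min at 1 s steps.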
# [19] = molecular target: Thyrotropin-releasing hormone receptor (Homo sapiens) (UniProt P34981); experiment: qHTS assay to identify small molecule agonists of the thyrotropin-releasing hormone receptor (TRHR) signaling pathway (AID 1346891; calls by dose curve;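 note: HEK293 cells expressing TRHR with calcium dye readout; series mostly up to about 58 µM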)
# Summary of the method: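 Cells: TRHR-Hek293, seeded and incubated 18 h. Dye loading: 2 h at 37 °C. Compound added from DMSO stock by pin tool. Read-out: kinetic calcium fluorescence over 3 min.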
# [20] = qHTS assay to identify small molecule agonists of the TGF-beta/Smad signaling pathway (AID 1346859; active = well fitted activation curve with a large enough effect in the signal ratio in the repeat runs, not every such curve was filed as active; the % refers to the signal ratio; note: series mostly up to about 77 µM)
# Summary of the method: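 Reporter line: HEK 293T with stably integrated SBE-controlled beta-lactamase. Compound exposure lasts 5 hr at 37 C and 5% CO2; substrate loading follows for 2 hr at room temperature, with emission read at 460 and 530 nm.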
# Nuclear receptor subfamily 1 group I member 2 (Homo sapiens), sequence (O75469 whole entry, looked up): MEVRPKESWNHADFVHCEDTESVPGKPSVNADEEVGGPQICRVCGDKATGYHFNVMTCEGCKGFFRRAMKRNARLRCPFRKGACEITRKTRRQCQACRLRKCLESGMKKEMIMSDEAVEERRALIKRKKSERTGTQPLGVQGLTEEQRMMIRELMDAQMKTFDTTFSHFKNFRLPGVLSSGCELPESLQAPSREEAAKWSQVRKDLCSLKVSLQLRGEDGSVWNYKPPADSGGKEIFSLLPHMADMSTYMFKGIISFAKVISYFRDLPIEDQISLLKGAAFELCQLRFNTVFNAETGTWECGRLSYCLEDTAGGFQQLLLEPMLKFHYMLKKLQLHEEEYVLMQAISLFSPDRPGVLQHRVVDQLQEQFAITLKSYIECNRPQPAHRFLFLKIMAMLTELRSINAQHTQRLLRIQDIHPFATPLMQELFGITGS
# Nuclear receptor subfamily 1 group I member 2 (Rattus norvegicus), sequence (Q9R1A7 whole entry, looked up): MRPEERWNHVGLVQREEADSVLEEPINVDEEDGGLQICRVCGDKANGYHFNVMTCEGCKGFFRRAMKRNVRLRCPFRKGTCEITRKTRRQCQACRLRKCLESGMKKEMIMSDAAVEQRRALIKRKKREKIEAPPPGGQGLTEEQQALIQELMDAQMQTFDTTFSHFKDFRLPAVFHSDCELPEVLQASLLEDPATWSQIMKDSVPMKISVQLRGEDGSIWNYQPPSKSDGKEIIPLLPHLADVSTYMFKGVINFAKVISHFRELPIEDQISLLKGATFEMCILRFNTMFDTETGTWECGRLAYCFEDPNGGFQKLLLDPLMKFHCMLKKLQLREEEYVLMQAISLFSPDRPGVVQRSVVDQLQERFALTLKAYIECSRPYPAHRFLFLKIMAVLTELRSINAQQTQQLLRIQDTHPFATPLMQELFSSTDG
# Progesterone receptor (Homo sapiens), sequence (P06401 whole entry, looked up): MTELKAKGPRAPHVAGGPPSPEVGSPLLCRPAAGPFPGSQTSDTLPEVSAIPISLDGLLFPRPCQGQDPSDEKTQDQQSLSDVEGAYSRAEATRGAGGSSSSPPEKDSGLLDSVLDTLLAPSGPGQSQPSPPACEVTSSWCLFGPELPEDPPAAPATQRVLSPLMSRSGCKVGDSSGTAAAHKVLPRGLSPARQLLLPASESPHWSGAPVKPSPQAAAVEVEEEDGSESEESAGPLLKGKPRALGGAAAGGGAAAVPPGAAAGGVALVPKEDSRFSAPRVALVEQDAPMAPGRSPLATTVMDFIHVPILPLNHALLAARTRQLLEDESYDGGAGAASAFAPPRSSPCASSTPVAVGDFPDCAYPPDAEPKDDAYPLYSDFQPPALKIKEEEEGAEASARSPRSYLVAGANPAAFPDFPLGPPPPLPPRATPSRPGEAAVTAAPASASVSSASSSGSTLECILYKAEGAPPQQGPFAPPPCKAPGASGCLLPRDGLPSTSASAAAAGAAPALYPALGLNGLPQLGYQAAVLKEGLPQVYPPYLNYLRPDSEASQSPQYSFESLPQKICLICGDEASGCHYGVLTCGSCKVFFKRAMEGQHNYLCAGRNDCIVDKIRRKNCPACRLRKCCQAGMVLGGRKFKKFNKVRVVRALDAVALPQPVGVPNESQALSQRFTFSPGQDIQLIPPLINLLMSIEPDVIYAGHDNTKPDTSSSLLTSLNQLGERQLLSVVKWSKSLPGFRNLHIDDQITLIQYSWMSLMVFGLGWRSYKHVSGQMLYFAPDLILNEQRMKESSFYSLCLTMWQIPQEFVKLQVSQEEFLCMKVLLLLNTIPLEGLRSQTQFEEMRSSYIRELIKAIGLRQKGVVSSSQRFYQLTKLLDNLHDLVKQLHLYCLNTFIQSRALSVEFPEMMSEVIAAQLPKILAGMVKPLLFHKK
# Thyrotropin-releasing hormone receptor (Homo sapiens), sequence (P34981 whole entry, looked up): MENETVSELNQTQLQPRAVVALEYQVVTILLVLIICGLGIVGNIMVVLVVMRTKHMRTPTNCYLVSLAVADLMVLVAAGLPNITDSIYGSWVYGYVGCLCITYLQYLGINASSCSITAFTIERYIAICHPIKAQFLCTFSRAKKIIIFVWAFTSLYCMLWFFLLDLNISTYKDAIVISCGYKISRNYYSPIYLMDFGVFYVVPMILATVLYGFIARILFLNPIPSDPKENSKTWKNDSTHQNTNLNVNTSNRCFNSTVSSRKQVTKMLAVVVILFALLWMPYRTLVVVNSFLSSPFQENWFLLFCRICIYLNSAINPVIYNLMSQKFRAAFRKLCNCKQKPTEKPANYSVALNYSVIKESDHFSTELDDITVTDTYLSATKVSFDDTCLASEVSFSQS
# Cytochrome P450 2D6 (Homo sapiens), sequence (P10635 whole entry, looked up): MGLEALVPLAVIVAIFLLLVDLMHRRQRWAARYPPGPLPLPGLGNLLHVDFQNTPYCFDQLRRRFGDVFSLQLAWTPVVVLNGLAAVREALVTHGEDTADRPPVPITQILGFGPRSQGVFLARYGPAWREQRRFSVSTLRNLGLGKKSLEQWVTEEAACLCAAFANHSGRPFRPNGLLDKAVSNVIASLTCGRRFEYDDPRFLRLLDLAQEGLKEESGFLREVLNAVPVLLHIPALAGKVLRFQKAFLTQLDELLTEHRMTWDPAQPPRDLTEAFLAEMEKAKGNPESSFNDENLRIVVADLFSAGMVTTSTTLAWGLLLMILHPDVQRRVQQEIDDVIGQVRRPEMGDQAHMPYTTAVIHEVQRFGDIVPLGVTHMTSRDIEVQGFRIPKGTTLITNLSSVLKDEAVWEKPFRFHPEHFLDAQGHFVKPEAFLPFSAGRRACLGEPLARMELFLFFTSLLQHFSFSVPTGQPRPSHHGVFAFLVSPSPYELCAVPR
Compound,Potency [1],Potency [2],Potency [3],Potency [4],Potency [5],Potency [6],Potency [7],Potency [8],Potency [9],Potency [10],Potency [11],Potency [12],max activation [13],Potency [14],Potency [15],Potency [16],Potency [17],Potency [18],Potency [19],outcome [20]
CCn1cc(C(=O)O)c(=O)c2cc(F)c(N3CCNC(C)C3)c(F)c21 (stereo unspecified),inactive,inactive,inactive,inactive,inactive,inactive,inactive,inactive,inactive,inactive,inactive,inactive,-0.533%,inactive,inactive,inactive,,,,
CC(=O)OCCOCCOCCOC(C)=O,inactive,inactive,,inactive,inactive,inactive,inactive,,inactive,inactive,inactive,inactive,,,,inactive,inactive,inactive,inactive,
CC(C)C(=O)c1c(C(C)C)nn2ccccc12,inactive,inactive,,inactive,inactive,inactive,inactive,inactive,inactive,inactive,,26.6 µM (active),,,,inactive,inactive,inactive,inactive,inactive
O=C(O)c1cc(Cl)cc(Cl)c1,inactive,inactive,,inactive,inactive,inactive,inactive,inactive,inactive,inactive,inactive,inactive,,,,35.4 µM (active),inactive,inactive,inactive,inactive
CCCN[C@H]1CCc2nc(N)sc2C1,inactive,inactive,,inactive,inactive,inactive,inactive,,inactive,inactive,inactive,,-1.97%,,,,inactive,,,inactive
OCCN1CCNCC1,inactive,inactive,,inactive,inactive,inactive,inactive,inactive,inactive,inactive,inactive,inactive,,,,inactive,,inactive,inactive,inactive
Cc1cccc2n[nH]nc12,inactive,inactive,,inactive,inactive,inactive,inactive,inactive,inactive,,inactive,,,,,inactive,inactive,inactive,inactive,
CC(=O)N[C@@H](CS)C(=O)O,inactive,inactive,,inactive,inactive,inactive,inactive,inactive,inactive,inactive,inactive,inactive,-0.291%,inactive,inactive,inactive,inactive,,,
CC(=O)C1=C(C)[C@@H]2C[C@@]3(C1)[C@H](C)CC[C@H]3C2(C)C,inactive,inactive,,inactive,inactive,inactive,inactive,inactive,inactive,,inactive,,,,,inactive,,inactive,inactive,inactive
C[N+]1([O-])CCOCC1,inactive,inactive,,inactive,inactive,inactive,inactive,inactive,inactive,inactive,inactive,inactive,,,,inactive,inactive,inactive,inactive,inactive
Nc1cc(S(=O)(=O)O)cc2cc(S(=O)(=O)O)cc(O)c12,48.3 µM (active) and 30.6 µM (active),inactive,inactive,,inactive,inactive,,inactive,43.1 µM (active) and 61.1 µM (active),inactive,54.5 µM (active),inactive,,,,35.6 µM (active),,inactive,inactive,inactive
CCc1ccc(C(c2ccc(CC)cc2)C(Cl)Cl)cc1,inactive,inactive,,inactive,inactive,inactive,inactive,inactive,inactive,inactive,inactive,31.1 µM (active) and 24.3 µM (active),,,,inactive,inactive,inactive,inactive,inactive
Cc1occc(=O)c1OC(=O)C(C)C,inactive,inactive,,inactive,inactive,inactive,inactive,,inactive,inactive,inactive,inactive,,,,inactive,inactive,inactive,inactive,inactive
